Measurements taken from the supplement of paper PMC13380429.

System: Vero E6 infected with SARS-CoV-2
Experiment: inhibition of SARS-CoV-2 cytopathic effect; higher = more antiviral protection, active = above 15
Settings: 48 h

Measured: inhibition of SARS-CoV-2 cytopathic effect

COc1cc(N2CCC(N3CCN(C)CC3)CC2)ccc1Nc1ncnc(Nc2ccccc2S(=O)(=O)C(C)C)n1
inactive: 1 nM 1.25% | 8.33 nM -0.68% | 100 nM 1.16% | 833.33 nM 2.18% | 10000 nM -7.16%

C[C@H]1[C@@H](O)O[C@@H]2O[C@@]3(C)CC[C@H]4[C@H](C)CC[C@@H]1[C@@]24OO3
inactive: 1 nM 0.99% | 8.33 nM 1.14% | 100 nM 1.39% | 833.33 nM 1.43% | 10000 nM 0.11%

CNC(=O)c1cnn(-c2nc(N)c3ncn([C@@H]4O[C@H](CO)[C@@H](O)[C@H]4O)c3n2)c1 [regadenoson]
inactive: 1 nM 1.53% | 8.33 nM 0.87% | 100 nM 3.4% | 833.33 nM -1.38% | 10000 nM -0.12%

CC(C)(C)NCC(O)c1cc(O)cc(O)c1 (stereo not given)
inactive: 1 nM -2.09% | 8.33 nM -0.61% | 100 nM -1.85% | 833.33 nM -0.02% | 10000 nM -0.76%

COc1ccccc1N1CCN(CCCCN2C(=O)c3ccccc3C2=O)CC1
inactive: 1 nM -0.49% | 8.33 nM -1.04% | 100 nM 2.68% | 833.33 nM 1.7% | 10000 nM 4.74%

N#C/C(=C\c1cn(-c2ccccc2)c2ccccc12)C(=O)O
inactive: 1 nM -0.26% | 8.33 nM -0.12% | 100 nM -0.58% | 833.33 nM 1.6% | 10000 nM -2.52%

Cc1nc(-c2ccc(OCC(C)C)c(C#N)c2)sc1C(=O)O [febuxostat]
inactive: 1 nM -0.9% | 8.33 nM -0.46% | 100 nM -0.43% | 833.33 nM 2.99% | 10000 nM 1.58%

Cc1c(C)c(NCC(=O)N(C)C2CCN(Cc3ccc(C(N)=O)cc3)CC2)c(C)c(C)c1N
inactive: 1 nM -0.43% | 8.33 nM -0.21% | 100 nM 0.76% | 833.33 nM -0.15% | 10000 nM 2.16%

CN1CCC(COc2cnc(-c3cccc(Cn4nc(-c5cccc(C#N)c5)ccc4=O)c3)nc2)CC1
inactive: 1 nM 1% | 8.33 nM 1.71% | 100 nM 1.4% | 833.33 nM 2.63% | 10000 nM 9.19%

O=C(NNc1ccccc1)c1ccncc1 [plurisin-1]
inactive: 1 nM 0.37% | 8.33 nM 1.32% | 100 nM 1.76% | 833.33 nM -2.79% | 10000 nM -6.02%

O=C(NC(NC(=S)Nc1ccc(F)c([N+](=O)[O-])c1)C(Cl)(Cl)Cl)C(c1ccccc1)c1ccccc1 (stereo not given)
inactive: 1 nM -2.82% | 8.33 nM -2.75% | 100 nM 0.28% | 833.33 nM -7.06% | 10000 nM -5.53%

CCc1c2c(nc3ccc(O)cc13)-c1cc3c(c(=O)n1C2)COC(=O)[C@]3(O)CC
inactive: 1 nM 1.57% | 8.33 nM 0.05% | 100 nM -1.96% | 833.33 nM -6.66% | 10000 nM -16.9%

O=C1C[C@@]2(C(=O)N1)C(=O)N(Cc1ccc(Br)cc1F)C(=O)c1cccn12 [ranirestat]
inactive: 1 nM 0.68% | 8.33 nM 1.21% | 100 nM 2.23% | 833.33 nM 3.78% | 10000 nM 1.01%

O=C(NCCS(=O)(=O)c1ccc(C(F)(F)F)cn1)c1ccc(Cl)cc1
inactive: 1 nM 4.56% | 8.33 nM -1.99% | 100 nM 5.99% | 833.33 nM 1.04% | 10000 nM 1.56%

COc1ccc(NS(=O)(=O)c2ccc(I)cc2)cc1N1CCN(C)CC1
inactive: 1 nM 0.59% | 8.33 nM -5.4% | 100 nM 0.99% | 833.33 nM 0.95% | 10000 nM -1.3%

CCC[C@H](Nc1nc(-c2ccc(NC(=O)NCC)c(OC)c2)ncc1C)c1cccnc1
inactive: 1 nM 0.07% | 8.33 nM -1.4% | 100 nM -1.33% | 833.33 nM -0.69% | 10000 nM -2.7%

CCOc1ccc(NC(=S)N2CCC(C(O)(c3ccccc3)c3ccccc3)CC2)cc1
inactive: 1 nM -2.59% | 8.33 nM -1.73% | 100 nM -2.48% | 833.33 nM -3.52% | 10000 nM -4.05%

C[C@]12CCC(=O)C=C1CC[C@@H]1[C@@H]2[C@@H](O)C[C@@]2(C)[C@H]1CC[C@]2(O)C(=O)COP(=O)(O)O [hydrocortisone-phosphate]
inactive: 1 nM 1.12% | 8.33 nM 3.34% | 100 nM 2.4% | 833.33 nM 2.84% | 10000 nM 1.11%
